Measurements as given in PMC5540273 (PLoS ONE, 2017).
Values joined by “and” are separate entries in the source; they are usually repeats but may differ in a detail not shown here. Equal values may be shown once. Read-outs that look alike come from different tables or passages of the source.

Experiments:
[1] = system: GRK1; details: concentration: 1 μM, replicates: in singlicate, n = 1
[2] = system: T1, GRK2; details: concentration: 1 μM, replicates: in singlicate; n = 1
T1 construct: gene ADRBK1

[3] = system: T2, GRK3; details: concentration: 1 μM, replicates: in singlicate, n = 1
T2 construct: gene ADRBK2

[4] = system: GRK4; details: concentration: 1 μM, replicates: in singlicate, n = 1
[5] = system: GRK7; details: concentration: 1 μM, replicates: in singlicate; n = 1
[6] = system: GSK3A; details: concentration: 1 μM, replicates: in singlicate, n = 1
[7] = system: GSK3B; details: n = 1
[8] = system: T3, HASPIN; details: concentration: 1 μM, replicates: in singlicate, n = 1
T3 construct: gene GSG2

[9] = system: HCK; details: concentration: 1 μM, replicates: in singlicate, n = 1
[10] = system: HIPK1; details: concentration: 1 μM, replicates: in singlicate, n = 1
[11] = concentration: 1 μM, replicates: in singlicate
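Also: KINOMEscan kinase panel screen.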

Row | Compound | %Inh [1] [%] | %Inh [2] [%] | %Inh [3] [%] | %Inh [4] [%] | %Inh [5] [%] | %Inh [6] [%] | %Inh [7, 11] [%] | %Inh [8] [%] | %Inh [9] [%] | %Inh [10] [%] | %Inh ([1]; 1 µM) | %Inh ([3]; 1 µM) | %Inh ([4]; 1 µM) | %Inh ([6]; 1 µM) | %Inh ([7]; concentration: 1 μM, replicates: in singlicate, 1 µM) | %Inh ([8]; 1 µM) | %Inh ([9]; 1 µM) | %Inh ([10]; 1 µM) | %Inh ([7]; 1 µM) [%]
1 | COC(=O)c1cccc(NC(=O)NCCNc2ccnc(Nc3ccc(F)cc3)n2)c1 [GSK1379883] | 0 | 0 | 17 | 2 | 0 | 19 | 0 | 37 | 0 | 0 | – | – | – | – | – | – | – | – | –
2 | Nc1nc(-c2ccc3c(N)n[nH]c3c2)cc(N2CCCCC2)n1 [GSK2228768] | 0 | 0 | 30 | 0 | 0 | 0 | 0 | 0 | 0 | 0 | – | – | – | – | – | – | – | – | –
3 | Cc1cccc(-c2nc(Nc3ccc4[nH]nnc4c3)c3ccccc3n2)n1 [GW867587] | 3 | 0 | 24 | 0 | 0 | 0 | 0 | 0 | 10 | 0 | – | – | – | – | – | – | – | – | –
4 | Cl.c1ccc(Cn2ncc3cc(Nc4ncnc5ccccc45)ccc32)cc1 [GW273749] | 0 | 0 | 0 | 0 | 0 | 10 | 14 | 8 | 0 | 0 | – | – | – | – | – | – | – | – | –
5 | Fc1ccc(-c2ncn(CCCNCc3ccccc3)c2-c2ccncc2)cc1 | 12 | 0 | 0 | 12 | 5 | 8 | 28 | 12 | 7 | 25 | – | – | – | – | – | – | – | – | –
6 | O=C(Nc1n[nH]c2nc(-c3ccco3)c(Br)cc12)c1ccc(CN2CCCC2)cc1.O=C(O)[C@H](O)[C@@H](O)C(=O)O [SB-742352] | 6 | 0 | 0 | 20 | 0 | 76 | 15 | 15 | 26 | 0 | – | – | – | – | – | – | – | – | –
7 | COc1ccc(NC(=O)c2ccc(-c3cc(-c4nnc(C)o4)ccc3C)cc2)cc1 [GW595885] | 0 | 0 | 99.2 | 22 | 0 | 32 | 0 | 21 | 0 | 0 | – | – | – | – | – | – | – | – | –
8 | Clc1ccc(-c2cc(-c3c[nH]nc3-c3ccccn3)ccn2)cc1 [GW681251] | 43 | 0 | 11 | 0 | 0 | 7 | 32 | 0 | 0 | 7 | – | – | – | – | – | – | – | – | –
9 | COc1ccc(-c2nc3n(c2-c2ccncc2)CCC3)cc1 [SKF-104493] | – | 0 | – | – | 0 | – | – | – | – | – | 11% and 12% | 5% and 0% | 27% and 2% | 0% and 17% | 27% and 1% | 28% and 0% | 10% and 0% | 8% and 0% | –
10 | CC(C)(C)OC(=O)NC1CCCN(c2cc(-c3ccc4c(N)n[nH]c4c3)nc(N)n2)C1 (stereo not shown) [GSK2286096] | 0 | 0 | 0 | 0 | 0 | 0 | 11 | 1 | 0 | 0 | – | – | – | – | – | – | – | – | –
11 | CCn1c(-c2ccncc2)nc2cnccc21 [SB-735216] | 11 | 4 | 63 | 45 | 24 | 9 | 30 | 57 | 7 | 10 | – | – | – | – | – | – | – | – | –
12 | CCc1nc(-c2cccc(N(C)S(=O)(=O)c3ccccc3)c2)c(-c2ccnc(Nc3ccc(N4CCN(C(C)=O)CC4)nc3)n2)s1 [GSK1645895] | 0 | 0 | 0 | 0 | 0 | 11 | 20 | 0 | 0 | 1 | – | – | – | – | – | – | – | – | –
13 | Nc1nc(-c2ccccn2)c(-c2ccnc3ccccc23)s1 [GW548057] | 1 | 0 | 58 | 0 | 0 | 8 | 5 | 26 | 4 | 17 | – | – | – | – | – | – | – | – | –
14 | Nc1n[nH]c2nnc(-c3ccccc3)cc12 [SB-517389] | 0 | 0 | 0 | 0 | 0 | 71 | – | 0 | 0 | 56 | – | – | – | – | – | – | – | – | 19
15 | Cc1cc(N2CCC(NS(=O)(=O)c3ccc(F)cc3)CC2)nc(Nc2cccc(C#N)c2)n1.O=C(O)C(F)(F)F [GSK1653537] | 0 | 0 | 16 | 22 | 0 | 0 | 0 | 0 | 0 | 0 | – | – | – | – | – | – | – | – | –
16 | NC(=O)c1sc(-n2cnc3ccccc32)cc1OCc1ccccc1F [GSK1024306] | 0 | 0 | 21 | 7 | 0 | 7 | 0 | 49 | 0 | 0 | – | – | – | – | – | – | – | – | –
17 | CN1CCC(n2cnc(-c3ccc(F)cc3)c2-c2ccnc(NC3CCNCC3)n2)CC1 [SB-229482] | 11 | 33 | 1 | 26 | 29 | 0 | 17 | 16 | 3 | 32 | – | – | – | – | – | – | – | – | –

Row | Compound | %Inh [1] [%] | %Inh [2] [%] | %Inh [3] [%] | %Inh [4] [%] | %Inh [5] [%] | %Inh [6] [%] | %Inh [7, 11] [%] | %Inh [8] [%] | %Inh [9] [%] | %Inh [10] [%] | %Inh ([1]; 1 µM) | %Inh ([3]; 1 µM) | %Inh ([4]; 1 µM) | %Inh ([6]; 1 µM) | %Inh ([7]; concentration: 1 μM, replicates: in singlicate, 1 µM) | %Inh ([8]; 1 µM) | %Inh ([9]; 1 µM) | %Inh ([10]; 1 µM) | %Inh ([7]; 1 µM) [%]
18 | Nc1nc(-c2cccnc2)c(-c2ccnc3ccccc23)s1 [GW684083] | 0 | 1 | 39 | 8 | 0 | 11 | 7 | 83 | 0 | 11 | – | – | – | – | – | – | – | – | –
19 | Fc1cccc(COc2ccc(Nc3ncnc4sc(-c5ccc[nH]5)cc34)cc2Cl)c1 [GW707818] | 0 | 0 | 0 | 0 | 0 | 22 | 3 | 0 | 0 | 0 | – | – | – | – | – | – | – | – | –
20 | FC(F)(F)c1ccc(-c2cc(-c3c[nH]nc3-c3ccccn3)ccn2)cc1 [GW599550] | 0 | 0 | 33 | 14 | 4 | 19 | 0 | 14 | 0 | 0 | – | – | – | – | – | – | – | – | –
21 | Cl.O=S(=O)(c1cccc(F)c1)c1ccc(Nc2ncnc3cc(Br)sc23)cc1Cl [GSK306886] | 4 | 0 | 0 | 0 | 0 | 21 | 31 | 0 | 0 | 0 | – | – | – | – | – | – | – | – | –
22 | N#Cc1ccc(Oc2ccc(Nc3ncnc4cc[nH]c34)cc2Cl)cc1 | 27 | 0 | 7 | 12 | 14 | 19 | 0 | 0 | 21 | 32 | – | – | – | – | – | – | – | – | –
23 | CC(=O)Nc1n[nH]c2ncc(-c3ccccc3)cc12 [SB-548492] | 26 | 0 | 0 | 18 | 31 | 78 | – | 42 | 9 | 45 | – | – | – | – | – | – | – | – | 50
24 | Cl.Fc1ccccc1COc1ccc(Nc2ncnc3ccc(-c4nnc(C(F)(F)F)o4)cc23)cc1Cl [GW424170] | 0 | 0 | 0 | 0 | 0 | 17 | 0 | 0 | 0 | 1 | – | – | – | – | – | – | – | – | –
25 | O=C(CCO)NCCn1ccc2ncnc(Nc3ccc(Oc4cccc(C(F)(F)F)c4)c(Cl)c3)c21 | 13 | 0 | 0 | 0 | 0 | 6 | 0 | 0 | 36 | 19 | – | – | – | – | – | – | – | – | –
26 | COc1ccc(Nc2nccc(N3CCC(NC(=O)Nc4ccc5c(c4)OCO5)C3)n2)cc1 (stereo not shown) [GSK1379745] | 13 | 0 | 20 | 15 | 0 | 0 | 7 | 13 | 0 | 0 | – | – | – | – | – | – | – | – | –
27 | O=C(NCCCN1CCCC1=O)c1cnc(NCc2cc(Cl)ccc2Cl)nc1NC1CCNCC1 | 33 | 2 | 22 | 0 | 68 | 0 | 0 | 0 | 3 | 5 | – | – | – | – | – | – | – | – | –
28 | Oc1ccc2ncnc(Nc3ccc(OCc4ccccc4)cc3)c2c1 [GI262866] | 7 | 0 | 6 | 18 | 0 | 0 | 0 | 17 | 0 | 0 | – | – | – | – | – | – | – | – | –
29 | Cl.Cl.c1ccc(-c2cc3ccncc3cc2OC2CCNCC2)cc1 [GSK1122999] | 0 | 0 | 0 | 9 | 10 | 21 | 18 | 89 | 0 | 5 | – | – | – | – | – | – | – | – | –
30 | COc1cc2c(Nc3cccc(NC(=O)c4ccccc4)c3)ncnc2cc1OCCCN1CCOCC1 [GSK223810] | 0 | 14 | 0 | 15 | 0 | 0 | 0 | 0 | 0 | 0 | – | – | – | – | – | – | – | – | –
31 | Cc1ccc(O)cc1Nc1cc(C(F)(F)F)nc2ccc(-c3ccncc3)cc12 [GW630823] | 0 | 0 | 0 | 0 | 0 | 5 | 0 | 0 | 18 | 8 | – | – | – | – | – | – | – | – | –
32 | CCCc1ccc(S(=O)(=O)NC2CCN(c3ccnc(Nc4ccc(OC)cc4)n3)C2)cc1 (stereo not shown) [GSK1379737] | 0 | 0 | 67 | 0 | 0 | 7 | 8 | 14 | 0 | 0 | – | – | – | – | – | – | – | – | –
33 | COC(=O)c1c(-c2ccccc2)c2cc(Cl)ccc2c(=O)n1Cc1ccc(S(C)(=O)=O)cc1 | 0 | 0 | 15 | 12 | 15 | 0 | 0 | 27 | 14 | 14 | – | – | – | – | – | – | – | – | –
34 | Cn1ccc2ncnc(Nc3ccc(Oc4cccc(Cl)c4)c(Cl)c3)c21 | 25 | 51 | 0 | 7 | 20 | 22 | 23 | 21 | 25 | 32 | – | – | – | – | – | – | – | – | –
